# From PubChem BioAssay
# Rows were chosen to be rich in hits. Some 1.5% of all compounds tested hit in one or more screens of this group.
# EphB4 antag: antagonists of human EphB4-ephrin-B2 interaction; AID 720; hit rate 0.15% among 97,000; EphB4 LBD / TNYL-RAW-Alexa532 peptide, fluorescence polarization; inhibition, % at 7 µM;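 active = inhibition above the screen-wide mean inhibition plus 3 SD, cut at about 15% in these data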;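 also: 0% = DMSO wells and 100% = excess unlabeled TNYL-RAW peptide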
# Smad3 inh: Smad3 (human) transcription factor binding inhibition; hit rate 0.29% among 88,000; inhibition, % at 25 µM; TR-FRET Smad3/Dy647-FoxH1 peptide binding, europium anti-His; P84022;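 active = compounds that reduce the energy-transfer binding signal between the protein and its labelled peptide by more than half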;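 also: 0% = Smad3 plus labelled peptide maximal FRET and 100% = peptide-only background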
# Target sequence (P84022 whole entry, looked up): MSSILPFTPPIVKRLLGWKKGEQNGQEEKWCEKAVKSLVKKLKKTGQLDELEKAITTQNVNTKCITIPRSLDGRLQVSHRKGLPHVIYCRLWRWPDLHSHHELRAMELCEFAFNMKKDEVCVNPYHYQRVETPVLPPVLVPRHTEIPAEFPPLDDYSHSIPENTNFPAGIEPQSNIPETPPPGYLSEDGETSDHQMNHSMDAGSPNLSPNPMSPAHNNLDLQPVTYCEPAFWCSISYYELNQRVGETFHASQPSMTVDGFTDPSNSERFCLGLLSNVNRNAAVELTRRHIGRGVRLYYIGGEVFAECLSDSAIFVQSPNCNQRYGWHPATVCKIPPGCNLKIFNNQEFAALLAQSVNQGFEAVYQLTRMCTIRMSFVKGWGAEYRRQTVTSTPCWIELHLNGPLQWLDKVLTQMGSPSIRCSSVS
# PLK1 PBD inh: Plk1 (human) PBD binding inhibition | P53350 | Plk1 PBD phosphopeptide binding, fluorescence polarization | inhibition, %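 (tested at about 20 µM)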 | hit rate 0.13% among 97,000 | AID 693; in the data active = inhibition above about 34%, passing the limit was not always enough
# PLK1 kinase inh: PLK1 (human) kinase inhibition. inhibition, % at 10 µM. P53350. recombinant PLK1 kinase, TR-FRET peptide phosphorylation. AID 619. hit rate 0.53% among 97,000;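 active = inhibition of 50% or more in the single-concentration screen; inactive = inhibition below 50%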;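 also: 0% = DMSO max control and 100% = H-89 dihydrochloride min control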
# FAK inh: inhibitors of human focal adhesion kinase. biochemical FAK kinase activity assay. Q05397. inhibition, %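 (tested at 7 µM)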. hit rate 0.84% among 97,000; in the data active = inhibition above about 19%;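 also: 0% = DMSO and 100% = reference compound high control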
# PLK1 inh conf: confirmation of human PLK1 kinase inhibitors | shares compounds with PLK1 kinase inh | recombinant PLK1 kinase, TR-FRET peptide phosphorylation | inhibition, % at 10 µM | hit rate 20% among 210 | AID 744;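 active = inhibition at or above 50% in each of two repeat confirmation tests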;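 also: 0% = DMSO max control and 100% = H-89 kinase-blocked min control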
# TR-FRET interf: Plk1 assay compound interference counter-screen hit; shares compounds with PLK1 kinase inh; Plk1 TR-FRET assay interference, compound added post-reaction; inhibition (interference), % at 10 µM; 210 tested, under 10 active; AID 756;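 active = both duplicate runs show 50% or greater inhibition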;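 also: 0% = DMSO max control and 100% = H-89 min control inhibited reaction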
# Numbers without * were called inactive; / = no result shown; [ ] = remark or other dose.
SMILES,EphB4 antag,Smad3 inh,PLK1 PBD inh,PLK1 kinase inh,FAK inh,PLK1 inh conf,TR-FRET interf
CCn1c(SCC(=O)N2CCOCC2)nc(O)cc1=O,-9,7,-13,71*,-5,-15,-51
O=C(COc1ccccc1C(=O)N/N=C\c1ccc(O)c(O)c1)N/N=C/c1ccc(O)c(O)c1,-1,/,5,86*,2,72*,69*
COCCCNC(=O)Cn1ncc2ccsc2c1=O,7,11,0,7,-4,/,/
O=C(COc1ccc2ccccc2c1)Nc1ccc(Cc2ccncc2)cc1,-11,/,7,63*,11,/,/
COc1ccc(Cl)cc1NC(=O)Cn1c(=O)n2nc(C)nc2c2ccccc21,-8,2,-15,78*,2,-6,-51
CCc1nnc(NC(=O)CSc2nnc(-c3ccco3)n2CC)s1,-6,-10,-15,-15,0,/,/
CCOC(=O)c1c(C)n(C)c2ccc(OCC(O)CN3CCN(C)CC3)cc12 (centres undefined),3,-15,9,75*,3,-7,-44
O=C(NCCCN1CCOCC1)c1cc(-c2ccc3c(c2)OCO3)nc2ccccc12,-5,2,28,72*,-3,-1,-51
Cn1c(=O)c2c(SCc3cccnc3)nc(CC(C)(C)C)nc2n(C)c1=O,-2,1,-8,73*,8,0,-53
Cc1ccc(NC(=O)COC(=O)c2ccc3c(c2)NC(=O)C2CCCN32)cc1 (centres undefined),-1,-4,-3,-2,9,/,/
NNc1ncnc2c1cnn2-c1ccccc1,4,15,13,75*,3,68*,-60
O=C(Cn1cccc1C(=O)c1ccccc1)NCc1ccccc1,10,1,-9,-5,2,/,/
CC(=O)Nc1ccc(C(=O)CSc2ncn(-c3ccccc3)n2)cc1,-14,3,-18,84*,2,-13,-51
O=C(c1ccco1)N1CCN(c2ncccn2)CC1,-1,-6,-9,76*,2,-15,-49
Fc1ccc(Sc2nc(-c3ccccc3)nnc2C(F)(F)F)cc1,-2,/,-14,3,-11,/,/
COc1ccc(NC(=O)CNS(=O)(=O)c2cccs2)cc1,/,-3,/,/,/,/,/
COc1ccc(Br)cc1S(=O)(=O)n1ccnc1C,-6,-5,4,-8,-3,/,/
CCCCOC(=O)CCn1c(=S)oc2ccccc21,2,-2,13,125*,-4,-8,-52
CN(c1ccc(Cl)cc1)c1cc(=O)n(C)c2ccccc12,120*[fluorescence artefact?],11,0,-12,6,/,/
COc1ccc(-c2nc3ccncc3[nH]2)cc1OC,-1,-4,-15,-4,3,/,/
O=C(Nc1ncc2c(n1)-c1ccccc1CC2)c1ccc(Cl)cc1,1,/,-10,123*,11,12,-46
Cc1ccc(N2C(N)=C(C#N)C(c3cccs3)C3=C2CC(C)(C)CC3=O)cc1 (centres undefined),-1,0,11,-31,-1,/,/
O=c1ccc2cc3c([nH]c4ccc(Br)cc43)oc-2c1O,11,-7,6,71*,0,22,-20
COc1ccc(NC(=O)CSc2ccc3c4c(cccc24)C(=O)c2ccccc2-3)cc1,8,/,-21,-16,4,/,/
CCN(CC)CCNc1nc(-c2ccccc2)c2c(c1C#N)CC(C)(C)OC2,2,-3,3,0,2,/,/
SMILES,EphB4 antag,Smad3 inh,PLK1 PBD inh,PLK1 kinase inh,FAK inh,PLK1 inh conf,TR-FRET interf
Nc1[nH]ncc1C(=O)Nc1cccc(C(F)(F)F)c1,-3,-18,0,78*,3,75*,-54
Cc1ccc(-c2nc(CS(=O)CC(=O)NCCCN3CC(C)CC(C)C3)c(C)o2)cc1 (centres undefined),-1,10,-6,76*,-2,-15,-56
COc1ccc(Nc2ncnc3nc[nH]c23)cc1OC,/,6,/,/,/,/,/
CCc1nc(SCC(=O)N2CCC(Cc3ccccc3)CC2)c2c(=O)n(C)c(=O)n(C)c2n1,1,/,-13,-9,-10,/,/
CCOC(=O)c1sc2nc[nH]c(=O)c2c1C,-6,6,-23,79*,5,73*,-15
C/C(=C/C(=O)NCc1ccccc1)C(=O)O,-8,/,-14,-9,-2,/,/
Cc1cn(C(=O)CN2C(=O)c3ccccc3C2=O)c(C)n1,-3,6,9,-1,-1,/,/
O=C(CCc1ccccc1)N1CCN(CCO)CC1,-2,3,21,74*,-6,-10,-48
COC(=O)c1ccc(OC(=O)c2ccccn2)cc1,/,0,/,/,/,/,/
CC1Cn2c(nnc2-c2ccccc2O)S1 (centres undefined),4,-8,27,-20,0,/,/
Cc1ccccc1N1C(N)=NC(N)=NC1(C)C,4,-1,-14,-5,0,/,/
Cc1cc(N2CCN(c3ccccn3)CC2)n2cc(-c3ccccc3)nc2n1,16*,/,-12,-3,3,/,/
CC1=NN(/C(=N\c2nnc(C)s2)Nc2ccccc2)[C@H](c2cccc3ccccc23)S1,-1,-12,-16,10,4,/,/
COc1ccc(-c2cc(OC)c3c(C)oc(C)c3c(=O)c2)cc1OC,3,11,-56,-14,4,/,/
C=CCN(CC=C)C(=O)C1CC(=O)N(c2ccc(Br)cc2)C1 (centres undefined),-3,-3,10,-11,-2,/,/
CCOc1ccc(-c2nc(CSCC(=O)N3CCN(C(=O)c4ccco4)CC3)c(C)o2)cc1,4,0,-3,74*,-5,-14,-52
COc1ccc(OC)c(-n2cnc3cc(C(=O)NCCCN4CCOCC4)ccc32)c1,-10,-7,2,17,4,/,/
CCOC(=O)c1c(-c2ccc(C)o2)csc1NC(=O)CSc1ncn[nH]1,0,0,-4,-1,-1,/,/
CCc1cc(=O)oc2cc(OCC(=O)N(CC)CC)c(Cl)cc12,1,5,-5,72*,-2,-1,-57
CCOC(=O)CSc1nc2ccccc2c(=O)[nH]1,-4,-1,2,72*,-3,-9,-49
OCCN1CCN(c2ncnc3ccc(Br)cc23)CC1,0,6,-11,79*,4,15,-41
CC1Cc2ccccc2N1C(=O)c1cnc2n(c1=O)CCS2 (centres undefined),4,9,8,70*,-2,-9,-53
O=C(c1ccco1)N1CCN(C(=O)c2cc3c(=O)oc4ccccc4c3s2)CC1,-12,-2,-18,-2,-2,/,/
COCCn1c(SCc2cccnc2)nnc1-c1c[nH]c2ccccc12,0,3,-21,75*,-1,-9,-47
Cc1ccccc1-n1c(SCc2c(C)noc2C)nnc1-c1c[nH]c2ccccc12,4,9,5,-14,0,/,/
Cc1ccc(CC2CC(=O)N(c3cc(C)on3)C2=O)cc1 (centres undefined),1,1,6,70*,1,-10,-54
